Source: PubChem BioAssay AID1159580 (chemical genetic matrix, 2015)
The campaign covered roughly 5,500 compounds. About 2,000 (36%) were called active. About 18% were inconclusive and are not listed. Rule as the data show it: active = normalized growth mostly below about 0.91 (no sharp cut-off); inconclusive = no clear call, values can overlap the other calls; inactive = mostly above about 0.92. The list shows a part of the results.

Assay: chemical genetic growth profiling, strain panel (AID 1159580);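 also: tested at 20 µM; growth read once vehicle control cultures reached saturation at 30 °C; 1 = growth at the plate median or of vehicle wells; lower values mean less growth of the strain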
Settings: growth OD

Measured: normalized growth

CC(=O)N1CCN(c2ccc(OCC3CO[C@](Cn4ccnc4)(c4ccc(Cl)cc4Cl)O3)cc2)CC1 (some centres undefined)
active: S. cerevisiae deletion strains, locus YJL187C, strain SWE1, stronger effect = lower value 0.0925 | S. cerevisiae deletion strains, locus YJR043C, strain POL32, stronger effect = lower value 0.094 | S. cerevisiae deletion strains, locus YJR066W, strain TOR1, stronger effect = lower value 0.0283 | S. cerevisiae deletion strains, locus YJR075W, strain HOC1, stronger effect = lower value 0.0852 | S. cerevisiae deletion strains, locus YKL068W, stronger effect = lower value 0.931 | S. cerevisiae deletion strains, locus YKL085W, strain MDH1 (second series), stronger effect = lower value 0.795 | S. cerevisiae deletion strains, locus YKL085W, strain MDH1, stronger effect = lower value 0.795 | S. cerevisiae deletion strains, locus YKL160W, strain elf1, stronger effect = lower value 0.104 | S. cerevisiae deletion strains, locus YKL190W, strain CNB1, stronger effect = lower value 0.0638 | S. cerevisiae deletion strains, locus YKR001C, strain vps1, stronger effect = lower value 0.112 | S. cerevisiae deletion strains, locus YKR026C, strain gcn3, stronger effect = lower value 0.168 | S. cerevisiae deletion strains, locus YKR091W, strain srl3, stronger effect = lower value 0.108 | S. cerevisiae deletion strains, locus YLL001W, strain dnm1, stronger effect = lower value 0.102 | S. cerevisiae deletion strains, locus YLL026W, stronger effect = lower value 0.0778 | S. cerevisiae deletion strains, locus YLL041C, strain sdh2, stronger effect = lower value 0.0858 | S. cerevisiae deletion strains, locus YLR027C, strain aat2, stronger effect = lower value 0.0792 | S. cerevisiae deletion strains, locus YLR039C, strain RIC1, stronger effect = lower value 0.444 | S. cerevisiae deletion strains, locus YLR058C, strain SHM2, stronger effect = lower value 0.072 | S. cerevisiae deletion strains, locus YLR102C, strain apc9, stronger effect = lower value 0.0929 | S. cerevisiae deletion strains, locus YLR113W, strain HOG1, stronger effect = lower value 0.16 | S. cerevisiae deletion strains, locus YLR221C, strain rsa3, stronger effect = lower value 0.0852 | S. cerevisiae deletion strains, locus YLR258W, strain gsy2, stronger effect = lower value 0.0919 | S. cerevisiae deletion strains, locus YLR262C, strain YPT6 (second series), stronger effect = lower value 0.314 | S. cerevisiae deletion strains, locus YLR262C, strain YPT6, stronger effect = lower value 0.523 | S. cerevisiae deletion strains, locus YLR268W, strain sec22, stronger effect = lower value 0.0953 | S. cerevisiae deletion strains, locus YLR320W, strain mms22, stronger effect = lower value 0.104 | S. cerevisiae deletion strains, locus YLR330W, strain CHS5, stronger effect = lower value 0.0775 | S. cerevisiae deletion strains, locus YLR342W, strain FKS1 (second series), stronger effect = lower value 0.0863 | S. cerevisiae deletion strains, locus YLR342W, strain FKS1, stronger effect = lower value 0.0875 | S. cerevisiae deletion strains, locus YLR357W, strain rsc2, stronger effect = lower value 0.231 | S. cerevisiae deletion strains, locus YLR370C, strain arc18, stronger effect = lower value 0.0894 | S. cerevisiae deletion strains, locus YLR371W, strain rom2, stronger effect = lower value 0.104 | S. cerevisiae deletion strains, locus YLR384C, strain iki3, stronger effect = lower value 0.0857 | S. cerevisiae deletion strains, locus YLR418C, strain cdc73, stronger effect = lower value 0.123 | S. cerevisiae deletion strains, locus YML016C, strain PPZ1, stronger effect = lower value 0.0722 | S. cerevisiae deletion strains, locus YML032C, strain rad52, stronger effect = lower value 0.112 | S. cerevisiae deletion strains, locus YML120C, strain ndi1, stronger effect = lower value 0.0823 | S. cerevisiae deletion strains, locus YML124C, strain tub3, stronger effect = lower value 0.0927 | S. cerevisiae deletion strains, locus YMR058W, strain fet3, stronger effect = lower value 0.0959 | S. cerevisiae deletion strains, locus YMR078C, strain ctf18, stronger effect = lower value 0.112 | S. cerevisiae deletion strains, locus YMR125W, strain sto1, stronger effect = lower value 0.102 | S. cerevisiae deletion strains, locus YMR129W, stronger effect = lower value 0.0847 | S. cerevisiae deletion strains, locus YMR205C, strain PFK2, stronger effect = lower value 0.141 | S. cerevisiae deletion strains, locus YMR223W, strain ubp8, stronger effect = lower value 0.105 | S. cerevisiae deletion strains, locus YMR231W, strain pep5, stronger effect = lower value 0.403 | S. cerevisiae deletion strains, locus YMR263W, strain SAP30, stronger effect = lower value 0.157 | S. cerevisiae deletion strains, locus YMR307W, strain GAS1, stronger effect = lower value 0.159 | S. cerevisiae deletion strains, locus YNL067W, strain RPL9B, stronger effect = lower value 0.0729 | S. cerevisiae deletion strains, locus YNL071W, strain lat1, stronger effect = lower value 0.0698 | S. cerevisiae deletion strains, locus YNL183C, strain NPR1, stronger effect = lower value 0.0744 | S. cerevisiae deletion strains, locus YNL209W, strain ssb2, stronger effect = lower value 0.195 | S. cerevisiae deletion strains, locus YNL233W, strain BNI4, stronger effect = lower value 0.0732 | S. cerevisiae deletion strains, locus YNL248C, strain rpa49, stronger effect = lower value 0.0896 | S. cerevisiae deletion strains, locus YNL250W, strain rad50, stronger effect = lower value 0.896 | S. cerevisiae deletion strains, locus YNL271C, strain bni1, stronger effect = lower value 0.906 | S. cerevisiae deletion strains, locus YNL298W, strain CLA4, stronger effect = lower value 0.246 | S. cerevisiae deletion strains, locus YNL307C, strain MCK1, stronger effect = lower value 0.0791 | S. cerevisiae deletion strains, locus YNL322C, strain KRE1 (second series), stronger effect = lower value 0.115 | S. cerevisiae deletion strains, locus YNR049C, strain mso1, stronger effect = lower value 0.0955 | S. cerevisiae deletion strains, locus YNR052C, strain pop2, stronger effect = lower value 0.144 | S. cerevisiae deletion strains, locus YOL147C, strain pex11, stronger effect = lower value 0.0768 | S. cerevisiae deletion strains, locus YOR001W, strain rrp6, stronger effect = lower value 0.0988 | S. cerevisiae deletion strains, locus YOR061W, strain CKA2, stronger effect = lower value 0.125 | S. cerevisiae deletion strains, locus YOR069W, strain VPS5, stronger effect = lower value 0.0927 | S. cerevisiae deletion strains, locus YOR070C, strain gyp1, stronger effect = lower value 0.0793 | S. cerevisiae deletion strains, locus YOR080W, strain dia2, stronger effect = lower value 0.096 | S. cerevisiae deletion strains, locus YOR083W, strain WHI5, stronger effect = lower value 0.136 | S. cerevisiae deletion strains, locus YOR106W, strain vam3, stronger effect = lower value 0.116 | S. cerevisiae deletion strains, locus YOR136W, strain idh2, stronger effect = lower value 0.112 | S. cerevisiae deletion strains, locus YOR144C, strain elg1, stronger effect = lower value 0.0877 | S. cerevisiae deletion strains, locus YOR184W, strain ser1, stronger effect = lower value 0.0917 | S. cerevisiae deletion strains, locus YOR231W, strain MKK1, stronger effect = lower value 0.157 | S. cerevisiae deletion strains, locus YOR265W, strain rbl2, stronger effect = lower value 0.0927 | S. cerevisiae deletion strains, locus YOR270C, strain vph1, stronger effect = lower value 0.112 | S. cerevisiae deletion strains, locus YOR290C, strain snf2, stronger effect = lower value 0.0982 | S. cerevisiae deletion strains, locus YOR316C, strain cot1, stronger effect = lower value 0.0844 | S. cerevisiae deletion strains, locus YPL051W, strain arl3, stronger effect = lower value 0.141 | S. cerevisiae deletion strains, locus YPL078C, strain atp4, stronger effect = lower value 0.0953 | S. cerevisiae deletion strains, locus YPL106C, strain sse1, stronger effect = lower value 0.137 | S. cerevisiae deletion strains, locus YPL240C, strain hsp82, stronger effect = lower value 0.09 | S. cerevisiae deletion strains, locus YPL256C, strain CLN2, stronger effect = lower value 0.182 | S. cerevisiae deletion strains, locus YPR119W, strain clb2, stronger effect = lower value 0.105 | S. cerevisiae deletion strains, locus YPR163C, strain tif3, stronger effect = lower value 0.105 | S. cerevisiae deletion strains, locus YPR167C, strain met16, stronger effect = lower value 0.1 | S. cerevisiae deletion strains, strain wtn01, stronger effect = lower value 0.0951 | S. cerevisiae strains, strain wild type, stronger effect = lower value 0.0668
inactive: S. cerevisiae deletion strains, locus YKL009W, strain mrt4, stronger effect = lower value 0.994 | S. cerevisiae deletion strains, locus YOL012C, strain htz1 0.25 | S. cerevisiae deletion strains, locus YPR141C, strain kar3, stronger effect = lower value 0.971
